Test results: the supplement of paper PMC10849652
About 7,900 targets were measured; listed, in parts, are those with a hit and a random draw of the rest. About 0.6% of all pairs of compound and target were hits. Values without a mark were called inactive.

These targets were tested with COC(=O)[C@H](CCSC)NC(=O)C1=C(C=C(C=C1)NC[C@H](CS)N)C2=CC=CC=C2 (assay: log2 fold change, soluble protein after heating vs DMSO (PISA); higher = thermal stabilisation; K562 cells, 10 uM, 30 min; active = over 0.2 and 3.5 SD of the protein, either way, in both replicates (recomputed)).
How it was run: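 Soluble protein was quantified by TMTpro 16plex LC-MS/MS after channel sums were equalised. It was obtained as the supernatant after 21,000xg for 90 min from pooled aliquots of K562 cells (2×10^6 cells/mL, 10 μM compound, 30 min) heated for 3 min across 48°C-58°C and extracted in PBS with 0.5% NP-40 at 4°C. Thermal stability values are relative to control samples and come from duplicates. They are given as log2 fold changes.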

Chain of UniProt Q9P2D3 (Q9P2D3 whole entry, looked up): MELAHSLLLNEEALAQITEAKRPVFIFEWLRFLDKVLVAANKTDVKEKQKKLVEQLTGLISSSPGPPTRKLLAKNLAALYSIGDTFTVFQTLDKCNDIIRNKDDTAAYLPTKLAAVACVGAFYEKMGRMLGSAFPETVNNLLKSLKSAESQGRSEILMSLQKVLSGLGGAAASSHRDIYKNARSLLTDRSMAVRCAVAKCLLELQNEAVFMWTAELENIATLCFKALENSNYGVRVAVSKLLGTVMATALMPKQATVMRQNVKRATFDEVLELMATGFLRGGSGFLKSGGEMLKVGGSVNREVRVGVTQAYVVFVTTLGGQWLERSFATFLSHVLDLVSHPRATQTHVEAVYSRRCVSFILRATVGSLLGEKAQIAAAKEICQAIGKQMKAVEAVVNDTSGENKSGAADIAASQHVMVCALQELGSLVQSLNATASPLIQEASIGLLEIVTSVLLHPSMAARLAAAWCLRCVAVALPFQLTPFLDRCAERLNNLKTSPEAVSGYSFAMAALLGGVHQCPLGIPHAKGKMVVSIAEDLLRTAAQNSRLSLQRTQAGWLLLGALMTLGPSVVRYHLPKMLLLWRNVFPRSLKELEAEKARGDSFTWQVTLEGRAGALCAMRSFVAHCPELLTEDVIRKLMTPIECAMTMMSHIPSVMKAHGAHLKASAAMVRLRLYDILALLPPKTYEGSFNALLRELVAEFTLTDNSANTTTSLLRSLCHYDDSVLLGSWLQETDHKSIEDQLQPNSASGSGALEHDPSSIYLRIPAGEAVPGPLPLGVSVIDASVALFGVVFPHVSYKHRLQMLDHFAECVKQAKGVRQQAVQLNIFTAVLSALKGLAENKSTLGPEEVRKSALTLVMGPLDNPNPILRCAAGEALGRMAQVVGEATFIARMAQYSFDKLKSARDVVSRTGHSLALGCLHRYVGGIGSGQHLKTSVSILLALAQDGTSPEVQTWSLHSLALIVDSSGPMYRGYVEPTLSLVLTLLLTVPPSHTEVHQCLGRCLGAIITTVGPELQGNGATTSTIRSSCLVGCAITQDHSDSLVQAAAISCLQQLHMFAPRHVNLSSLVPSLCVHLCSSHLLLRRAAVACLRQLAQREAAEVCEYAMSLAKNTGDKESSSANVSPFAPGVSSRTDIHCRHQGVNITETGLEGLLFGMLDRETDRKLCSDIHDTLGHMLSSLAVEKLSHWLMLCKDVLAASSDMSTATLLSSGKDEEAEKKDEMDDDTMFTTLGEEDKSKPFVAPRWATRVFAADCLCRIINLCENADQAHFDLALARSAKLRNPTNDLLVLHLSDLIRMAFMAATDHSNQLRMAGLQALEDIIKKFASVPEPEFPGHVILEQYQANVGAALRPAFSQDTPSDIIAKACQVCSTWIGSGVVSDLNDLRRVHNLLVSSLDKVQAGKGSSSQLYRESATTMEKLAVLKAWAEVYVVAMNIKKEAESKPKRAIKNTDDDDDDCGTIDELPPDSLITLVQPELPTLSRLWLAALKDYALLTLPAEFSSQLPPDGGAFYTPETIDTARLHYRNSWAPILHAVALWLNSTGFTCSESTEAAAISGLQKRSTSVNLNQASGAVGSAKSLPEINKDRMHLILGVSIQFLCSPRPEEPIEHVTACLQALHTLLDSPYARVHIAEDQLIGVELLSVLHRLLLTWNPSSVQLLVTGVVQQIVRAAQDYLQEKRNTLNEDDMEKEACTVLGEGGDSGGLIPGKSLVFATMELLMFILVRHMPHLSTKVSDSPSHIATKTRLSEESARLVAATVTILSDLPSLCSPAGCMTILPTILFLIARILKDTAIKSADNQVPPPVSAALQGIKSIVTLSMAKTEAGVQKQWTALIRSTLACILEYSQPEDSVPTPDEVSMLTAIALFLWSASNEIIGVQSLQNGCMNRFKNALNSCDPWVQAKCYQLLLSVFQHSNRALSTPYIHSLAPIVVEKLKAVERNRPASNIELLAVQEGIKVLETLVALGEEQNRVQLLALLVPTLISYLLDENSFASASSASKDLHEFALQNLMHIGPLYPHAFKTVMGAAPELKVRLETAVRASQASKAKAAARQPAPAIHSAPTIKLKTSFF
Chain of UniProt Q14C86 (Q14C86 whole entry, looked up): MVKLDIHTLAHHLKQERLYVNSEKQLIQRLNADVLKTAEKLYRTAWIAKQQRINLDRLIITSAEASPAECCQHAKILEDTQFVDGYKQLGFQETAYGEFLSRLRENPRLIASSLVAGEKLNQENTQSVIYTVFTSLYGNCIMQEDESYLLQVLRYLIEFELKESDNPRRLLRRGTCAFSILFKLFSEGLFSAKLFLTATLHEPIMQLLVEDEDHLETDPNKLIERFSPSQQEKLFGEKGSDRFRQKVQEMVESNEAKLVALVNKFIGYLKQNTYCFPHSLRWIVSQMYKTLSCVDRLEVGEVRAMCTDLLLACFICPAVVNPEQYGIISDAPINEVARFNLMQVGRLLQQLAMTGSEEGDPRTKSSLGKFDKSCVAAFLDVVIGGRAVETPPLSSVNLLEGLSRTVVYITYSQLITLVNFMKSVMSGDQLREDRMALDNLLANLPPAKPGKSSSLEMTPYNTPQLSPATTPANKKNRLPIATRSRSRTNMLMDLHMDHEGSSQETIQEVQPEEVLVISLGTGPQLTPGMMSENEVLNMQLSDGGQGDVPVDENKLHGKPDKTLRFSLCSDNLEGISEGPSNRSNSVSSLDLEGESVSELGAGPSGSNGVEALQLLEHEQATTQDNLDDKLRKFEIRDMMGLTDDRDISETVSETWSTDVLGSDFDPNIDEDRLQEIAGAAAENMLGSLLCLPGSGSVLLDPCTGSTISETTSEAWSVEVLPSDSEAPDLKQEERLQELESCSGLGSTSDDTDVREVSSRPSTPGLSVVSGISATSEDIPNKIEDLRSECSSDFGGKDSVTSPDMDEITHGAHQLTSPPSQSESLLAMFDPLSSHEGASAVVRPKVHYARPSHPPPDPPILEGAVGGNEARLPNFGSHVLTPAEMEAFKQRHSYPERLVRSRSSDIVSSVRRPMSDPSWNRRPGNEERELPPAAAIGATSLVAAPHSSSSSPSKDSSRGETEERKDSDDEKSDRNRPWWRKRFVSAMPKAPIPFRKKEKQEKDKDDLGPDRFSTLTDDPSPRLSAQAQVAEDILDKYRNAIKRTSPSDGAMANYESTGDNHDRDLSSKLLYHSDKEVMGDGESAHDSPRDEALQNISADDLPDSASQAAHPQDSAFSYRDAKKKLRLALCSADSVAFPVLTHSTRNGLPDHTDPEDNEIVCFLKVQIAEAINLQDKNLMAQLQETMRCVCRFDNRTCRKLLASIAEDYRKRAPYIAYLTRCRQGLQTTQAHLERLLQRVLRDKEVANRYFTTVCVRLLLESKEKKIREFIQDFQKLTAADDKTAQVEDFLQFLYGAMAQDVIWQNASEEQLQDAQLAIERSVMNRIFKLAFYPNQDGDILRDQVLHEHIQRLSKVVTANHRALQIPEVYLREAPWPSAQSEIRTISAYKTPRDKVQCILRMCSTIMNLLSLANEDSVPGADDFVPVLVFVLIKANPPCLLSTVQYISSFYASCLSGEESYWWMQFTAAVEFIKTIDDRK
Chain of UniProt Q658Y4 (Q658Y4 whole entry, looked up): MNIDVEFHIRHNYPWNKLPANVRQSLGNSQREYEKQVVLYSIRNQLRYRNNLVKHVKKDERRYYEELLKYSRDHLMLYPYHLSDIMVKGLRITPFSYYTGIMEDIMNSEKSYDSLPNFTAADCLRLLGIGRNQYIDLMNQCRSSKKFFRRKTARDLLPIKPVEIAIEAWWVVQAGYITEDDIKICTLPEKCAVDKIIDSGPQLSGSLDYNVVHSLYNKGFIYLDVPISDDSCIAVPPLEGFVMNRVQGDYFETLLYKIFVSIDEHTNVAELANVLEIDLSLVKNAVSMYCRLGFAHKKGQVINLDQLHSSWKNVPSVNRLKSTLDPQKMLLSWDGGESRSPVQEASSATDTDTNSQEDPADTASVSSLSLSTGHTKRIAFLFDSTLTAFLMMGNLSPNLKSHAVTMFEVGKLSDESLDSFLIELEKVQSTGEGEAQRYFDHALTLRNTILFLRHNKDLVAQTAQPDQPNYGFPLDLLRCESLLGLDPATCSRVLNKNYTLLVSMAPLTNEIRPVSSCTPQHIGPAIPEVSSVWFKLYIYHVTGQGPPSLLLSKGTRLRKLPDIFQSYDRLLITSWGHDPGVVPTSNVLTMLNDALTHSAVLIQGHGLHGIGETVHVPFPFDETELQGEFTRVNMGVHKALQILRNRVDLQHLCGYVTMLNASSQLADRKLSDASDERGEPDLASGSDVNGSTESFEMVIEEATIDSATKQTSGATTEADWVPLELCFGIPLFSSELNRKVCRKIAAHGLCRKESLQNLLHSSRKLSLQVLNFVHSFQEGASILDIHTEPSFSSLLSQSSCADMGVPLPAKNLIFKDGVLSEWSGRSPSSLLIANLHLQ
Chain of UniProt P49841 (P49841 whole entry, looked up): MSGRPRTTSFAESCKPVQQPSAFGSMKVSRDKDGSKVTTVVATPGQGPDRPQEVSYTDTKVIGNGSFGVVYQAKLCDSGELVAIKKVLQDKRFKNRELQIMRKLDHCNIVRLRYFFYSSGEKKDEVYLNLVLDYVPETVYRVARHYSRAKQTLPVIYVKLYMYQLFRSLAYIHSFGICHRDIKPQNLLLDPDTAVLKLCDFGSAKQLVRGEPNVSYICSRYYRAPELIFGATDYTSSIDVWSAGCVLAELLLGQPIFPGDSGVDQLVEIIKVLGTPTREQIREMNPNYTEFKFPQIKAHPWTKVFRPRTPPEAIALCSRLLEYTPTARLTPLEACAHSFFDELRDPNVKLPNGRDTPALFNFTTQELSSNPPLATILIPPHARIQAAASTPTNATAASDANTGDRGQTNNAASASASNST
Chain of UniProt Q8N9F7 (Q8N9F7 whole entry, looked up): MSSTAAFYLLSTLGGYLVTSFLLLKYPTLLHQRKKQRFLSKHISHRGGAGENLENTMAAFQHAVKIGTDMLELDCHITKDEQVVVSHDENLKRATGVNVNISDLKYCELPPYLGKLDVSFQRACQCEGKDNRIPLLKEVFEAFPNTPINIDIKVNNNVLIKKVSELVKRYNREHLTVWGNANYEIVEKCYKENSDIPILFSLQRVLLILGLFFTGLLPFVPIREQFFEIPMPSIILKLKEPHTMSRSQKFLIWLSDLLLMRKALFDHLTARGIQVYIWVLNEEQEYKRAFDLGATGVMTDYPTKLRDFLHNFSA

Question: FAM91A1 (UniProt Q658Y4) was tested. Which log2 fold change did it give?
Answer: The log2 fold change was -0.025.

Question: For GSK3B isoform 2 (UniProt P49841), which log2 fold change is on record?
Answer: Its log2 fold change is 0.03.

Question: How did the log2 fold change turn out when GDPD1 (UniProt Q8N9F7) was run?
Answer: Its log2 fold change is -0.041.

Question: How did the log2 fold change turn out when FIS1 (UniProt Q9Y3D6) was run?
Answer: Its log2 fold change is -0.022.

Question: How did the log2 fold change turn out when GTF2H3 (UniProt Q13889) was run?
Answer: The log2 fold change was 0.043.

Question: With HSPA8 (UniProt E9PK54) as the target, how does the log2 fold change read?
Answer: The log2 fold change was 0.048.

Question: How did the log2 fold change turn out when FMC1 (UniProt Q96HJ9) was run?
Answer: The log2 fold change was 0.051.

Question: With HEXA (UniProt P06865) as the target, how does the log2 fold change read?
Answer: Its log2 fold change is 0.016.

Question: With HTATIP2 isoform 3 (UniProt Q9BUP3) as the target, how does the log2 fold change read?
Answer: Its log2 fold change is -0.016.

Question: Which log2 fold change does the source give for GTF2E1 (UniProt P29083) here?
Answer: Its log2 fold change is -0.099.

Question: IDI1 isoform 2 (UniProt Q13907) was tested. Which log2 fold change did it give?
Answer: The log2 fold change was 0.044.

Question: With GAPVD1 isoform 6 (UniProt Q14C86) as the target, how does the log2 fold change read?
Answer: Its log2 fold change is -0.043.

Question: With HSPA8 (UniProt P11142) as the target, how does the log2 fold change read?
Answer: The log2 fold change was 0.042.

Question: For HADHB (UniProt P55084), which log2 fold change is on record?
Answer: The log2 fold change was -0.223.

Question: Which log2 fold change does the source give for HDAC1 (UniProt Q13547) here?
Answer: Its log2 fold change is -0.062.

Question: For GMEB2 (UniProt Q9UKD1), which log2 fold change is on record?
Answer: Its log2 fold change is 0.008.

Question: For HEATR5B (UniProt Q9P2D3), which log2 fold change is on record?
Answer: Its log2 fold change is -0.006.

Question: Which log2 fold change does the source give for GBA2 (UniProt Q9HCG7) here?
Answer: The log2 fold change was 0.071.

Question: Which log2 fold change does the source give for HIST2H3A (UniProt Q71DI3) here?
Answer: Its log2 fold change is 0.093.

Question: For GALNT1 (UniProt Q10472), which log2 fold change is on record?
Answer: The log2 fold change was -0.005.

Question: With HDGFL2 (UniProt Q7Z4V5) as the target, how does the log2 fold change read?
Answer: The log2 fold change was 0.036.

Question: HAUS4 (UniProt Q9H6D7) was tested. Which log2 fold change did it give?
Answer: Its log2 fold change is -0.03.

Question: For GLIPR2 (UniProt Q9H4G4), which log2 fold change is on record?
Answer: Its log2 fold change is -0.013.
